PubChem BioAssay AID1508625 (Wald Lab, School of Medicine, Case Western Reserve …, 2021)

Experiment: enhancers of NK cell killing of ovarian tumor cells, primary screen, imaging, OVCAR3, primary NK cells, calcein-AM imaging (AID 1508625);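 further: compound given to NK cells 16 h before adding targets at 1.5 to 1 ratio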
Settings: OVCAR3 lysis by primary NK cells, at 5 µM; z-score: measured here: robust Z-score, single-point normalisation

SMILES	corrected activity, negative = more killing	z-score
Cc1cc(=O)n2[nH]c(C)cc2n1	-3.27%	-0.975
CCC(Sc1nc(C)cc(C)n1)C(=O)Nc1nnc(C)s1 (configuration not stated)	-9.03%	-2.8
Cc1c(C(=O)NCc2ccc(F)cc2)sc2ncn(Cc3ccccc3Cl)c(=O)c12	-2.74%	-0.998
Cn1c2ccccc2c(=Nc2ccc(Br)cc2)c2ccccc21	-4.16%	-1.48
CC(=O)c1c(C(C)=O)c(C)n(-c2ccc(Cl)c(N)c2)c1C	-6.08%	-2.26
O=C1C(=O)N(CCO)C(c2ccc(Br)cc2)C1=C(O)c1ccccc1 (configuration not stated)	-2.24%	-0.856
Cc1nc2sccn2c1C(=O)NN=Cc1ccc(C(C)C)cc1	-4.02%	-1.71
CC(=O)c1cccc(NC(=O)c2ccc(NS(=O)(=O)c3ccccc3)cc2)c1	-4.58%	-1.71
Clc1ccc(CSc2ncnc3c2oc2ccccc23)cc1	-4.09%	-1.16
CC(=O)Nc1ccc(-n2c(C)ccc2C)c(C(=O)O)c1	-2.26%	-1.01
CCOC(=O)CC(NCc1ccc(Cl)c([N+](=O)[O-])c1)c1cccs1 (configuration not stated)	-7.84%	-2.12
COCCNC(=O)c1ccc2snnc2c1	-3.88%	-1.16
O=C(Nc1ccc(Br)cc1)c1ccc(Cl)c(S(=O)(=O)N2CCCCCC2)c1	-9.39%	-2.91
COc1ccc(N(CC(=O)Nc2c(C)n(C)n(-c3ccccc3)c2=O)S(C)(=O)=O)c(OC)c1	-0.645%	-0.246
COc1cc2c(cc1NC(=O)C(C)c1ccc([N+](=O)[O-])cc1)oc1ccccc12 (configuration not stated)	-2.25%	-1.25
COc1ccc([N+](=O)[O-])cc1N=Cc1ccc(N(C)C)cc1	-10%	-2.12
CCCC12CN3CC(C)(CN(C1)C31C(=O)Nc3ccc(Br)cc31)C2=O (configuration not stated)	-2.13%	-0.876
Cc1ccc(S(=O)(=O)n2nc(OC(=O)c3ccc(C)c(C)c3)cc2N)cc1	-5.25%	-1.67
O=c1cc(O)c2c(n1-c1ccccc1)CCCC2	-7.04%	-2.18
CCOc1ccc(-n2c(SCC(=O)Nc3ccc(C)cc3)nc3c([nH]c4ccccc43)c2=O)cc1	-5.11%	-1.27
O=C(c1nn2c(C(F)(F)F)cc(-c3ccco3)nc2c1Br)N1CCCCC1	-4.92%	-1.85

SMILES	corrected activity, negative = more killing	z-score
CCCOc1ccc(C(=O)Nc2ccc3nn(-c4ccc(OCC)cc4)nc3c2)cc1	-3.37%	-1.2
COC(=O)c1cc2nc(-c3ccccc3)cc(C)n2n1	-2.69%	-1.39
Cc1ccc2nc(NC(=O)COC(=O)c3ccc(Br)o3)sc2c1	-3.82%	-1.44
Cc1ccc(C)c(C(=O)COC(=O)CNS(=O)(=O)c2ccccc2)c1	-1.55%	-0.589
O=C(Nc1ccc2oc(-c3cccc4c(Br)cccc34)nc2c1)c1ccccc1[N+](=O)[O-]	-6.04%	-2.14
COc1ccc(C(N)=NOC(=O)c2cc(Cl)ccc2Cl)cc1	-1.41%	-0.786
CCCc1cc(=O)oc2cc3oc4c(c3cc12)CCCC4	-1.47%	-0.438
Cc1c(Cl)cccc1NC(=O)c1sc2ncn(CC(=O)N3CCOCC3)c(=O)c2c1C	0.676%	0.246
O=C(Cc1ccccc1)Nc1ccc2oc(-c3ccc(I)cc3)nc2c1	-1.02%	-0.361
CCOc1ccc2nc(SCC(=O)NC3CC3)sc2c1	-5.49%	-1.7
Cc1ccc(OCCN2CCNCC2)c(Br)c1	-2.45%	-1.36
COC(=O)c1c(NC(=O)c2cc3ccccc3c(=O)o2)sc2c1CCC(C)C2 (configuration not stated)	-0.836%	-0.344
CC1(C)NN=C(N)SC1=O	-0.451%	-0.14
CC(=O)Nc1ccc(S(=O)(=O)NCc2ccc(C(=O)O)cc2)cc1	-5.84%	-1.58
CCC(Oc1ccccc1)C(=O)N1CCC(C(N)=O)CC1 (configuration not stated)	-2.95%	-1.64
CCCn1cnc2sc(C(=O)Nc3ccc(Oc4ccc5c(c4)C(=O)N(c4ccc6c(c4)OCO6)C5=O)cc3)c(C)c2c1=O	-4.94%	-1.8
O=C(CNc1ccc(Br)cc1)c1ccccc1	-3.77%	-1.4
CCCNC(=O)C(=O)Nc1ccc(C(C)C)cc1	-1.6%	-0.603
O=S(=O)(c1ccc(Br)c2nsnc12)N1CCC(Cc2ccccc2)CC1	-3.43%	-1.06
COc1ccc(N2C(=O)c3ccc(C)cc3C2=O)cc1OC	-6.75%	-2.54
